# Results: publication PMC7862700, “An all-to-all approach to the identification of sequence-specific readers for epigenetic DNA modifications on cytosine”
# How the values were obtained:
# Assay in all cases: DAPPL (digital affinity profiling via proximity ligation, sequencing); 10 mM Tris-HCl pH 7.5, 50 mM NaCl, 1 mM DTT, 4% glycerol, room temperature, 30 min; GST-TFs on glutathione beads, 16-mer random dsDNA library, 0.1% formaldehyde crosslink after washing; high values mean tight binding
# FLI1 = target: T1, FLI1 (Homo sapiens, UniProt Q01543 1-452); settings: protein: recombinant; tags: N-terminal GST; dsDNA, one strand shown
# T1 sequence: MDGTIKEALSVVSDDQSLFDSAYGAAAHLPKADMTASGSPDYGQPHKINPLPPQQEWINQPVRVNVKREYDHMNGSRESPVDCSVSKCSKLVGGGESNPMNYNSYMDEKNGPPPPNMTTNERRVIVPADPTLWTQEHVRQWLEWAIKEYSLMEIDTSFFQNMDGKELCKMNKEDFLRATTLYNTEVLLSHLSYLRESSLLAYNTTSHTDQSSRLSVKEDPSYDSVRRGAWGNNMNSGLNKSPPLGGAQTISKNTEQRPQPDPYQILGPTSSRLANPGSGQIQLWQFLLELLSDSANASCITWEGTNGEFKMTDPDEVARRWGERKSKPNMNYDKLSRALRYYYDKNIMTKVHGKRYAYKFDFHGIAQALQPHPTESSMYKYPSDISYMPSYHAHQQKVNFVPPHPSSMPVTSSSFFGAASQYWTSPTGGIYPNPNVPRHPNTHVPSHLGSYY
# Method in brief: (§1)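 Beads coated with glutathione captured GST-fused human transcription factors that had been expressed in yeast, and the factors were then given DNA barcodes and pooled with a tag-only sample. The pools were incubated with 200 nmole of a random double-stranded 16-mer DNA library in Tris/NaCl/DTT/glycerol buffer for 30 min at room temperature, washed, crosslinked with 0.1% formaldehyde and proximity-ligated with BsaI/T4 ligase at 37 °C for 1 h. PCR amplification and Illumina NextSeq500 sequencing came last. Binding signal is each hexamer's read frequency for a factor divided by its frequency for the tag-only sample.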
# ELK1 = target: T2, ELK1 (Homo sapiens, UniProt P19419 1-428); settings: protein: recombinant; tags: N-terminal GST; dsDNA, one strand shown
# T2 sequence: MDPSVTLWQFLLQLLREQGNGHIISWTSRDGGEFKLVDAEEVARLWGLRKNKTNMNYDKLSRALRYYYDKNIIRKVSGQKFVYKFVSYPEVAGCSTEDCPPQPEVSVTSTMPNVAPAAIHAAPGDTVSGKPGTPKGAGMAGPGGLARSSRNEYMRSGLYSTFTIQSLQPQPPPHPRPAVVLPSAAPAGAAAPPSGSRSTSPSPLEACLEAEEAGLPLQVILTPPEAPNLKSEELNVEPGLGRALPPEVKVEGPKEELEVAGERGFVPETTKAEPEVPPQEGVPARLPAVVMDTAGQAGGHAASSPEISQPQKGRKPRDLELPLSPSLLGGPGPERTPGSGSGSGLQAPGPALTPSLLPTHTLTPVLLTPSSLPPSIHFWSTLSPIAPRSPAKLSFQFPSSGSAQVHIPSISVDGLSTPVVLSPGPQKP
# Method in brief: as §1
# GABPA = target: T3, GABPA (Homo sapiens, UniProt Q06546 1-454); settings: protein: recombinant; tags: N-terminal GST; dsDNA, one strand shown
# T3 sequence: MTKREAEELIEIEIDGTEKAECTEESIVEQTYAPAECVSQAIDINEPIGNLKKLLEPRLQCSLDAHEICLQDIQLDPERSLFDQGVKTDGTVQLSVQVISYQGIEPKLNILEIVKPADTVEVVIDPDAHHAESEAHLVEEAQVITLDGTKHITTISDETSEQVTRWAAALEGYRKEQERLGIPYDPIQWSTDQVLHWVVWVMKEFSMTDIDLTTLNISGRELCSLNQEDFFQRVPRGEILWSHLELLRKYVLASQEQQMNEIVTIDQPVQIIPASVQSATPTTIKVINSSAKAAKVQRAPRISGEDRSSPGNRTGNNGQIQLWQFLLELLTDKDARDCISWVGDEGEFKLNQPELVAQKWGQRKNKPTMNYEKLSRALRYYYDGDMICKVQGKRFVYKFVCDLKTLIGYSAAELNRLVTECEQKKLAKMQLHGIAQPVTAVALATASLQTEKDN
# Method in brief: as §1
# ERG = target: T4, ERG (Homo sapiens, UniProt P11308 1-479); settings: protein: recombinant; tags: N-terminal GST; dsDNA, one strand shown
# T4 sequence: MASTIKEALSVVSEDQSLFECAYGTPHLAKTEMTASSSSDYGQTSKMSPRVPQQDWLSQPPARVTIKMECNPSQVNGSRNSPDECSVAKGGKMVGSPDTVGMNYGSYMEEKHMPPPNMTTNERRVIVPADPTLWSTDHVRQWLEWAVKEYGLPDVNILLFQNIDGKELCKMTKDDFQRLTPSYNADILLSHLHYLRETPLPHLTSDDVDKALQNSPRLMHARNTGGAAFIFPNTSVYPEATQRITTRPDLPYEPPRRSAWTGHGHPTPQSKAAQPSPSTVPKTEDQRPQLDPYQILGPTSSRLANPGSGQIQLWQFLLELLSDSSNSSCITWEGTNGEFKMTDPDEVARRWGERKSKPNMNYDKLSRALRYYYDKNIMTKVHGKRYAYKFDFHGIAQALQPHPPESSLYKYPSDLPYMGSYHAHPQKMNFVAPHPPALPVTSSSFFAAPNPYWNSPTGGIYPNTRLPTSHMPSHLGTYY
# Method in brief: as §1
# ELF1 = ELF1 (Homo sapiens, UniProt P32519 1-619); settings: protein: recombinant; tags: N-terminal GST; dsDNA, one strand shown
# Method in brief: as §1
# EHF = target: T5, EHF (Homo sapiens, UniProt Q9NZC4 1-300); settings: protein: recombinant; tags: N-terminal GST; dsDNA, one strand shown
# T5 sequence: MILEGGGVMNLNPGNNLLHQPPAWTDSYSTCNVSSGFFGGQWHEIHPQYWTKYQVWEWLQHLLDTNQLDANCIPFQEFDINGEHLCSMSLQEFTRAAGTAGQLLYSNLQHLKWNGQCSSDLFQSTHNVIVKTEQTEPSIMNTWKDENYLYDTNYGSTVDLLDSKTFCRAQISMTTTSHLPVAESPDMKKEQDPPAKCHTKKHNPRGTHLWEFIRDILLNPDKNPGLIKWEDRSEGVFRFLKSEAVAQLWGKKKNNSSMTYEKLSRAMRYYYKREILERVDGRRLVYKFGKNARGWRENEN
# Method in brief: as §1
# SPI1 = SPI1 (Homo sapiens, UniProt P17947 1-270); settings: protein: recombinant; tags: N-terminal GST; dsDNA, one strand shown
# Method in brief: as §1
# SPIB = SPIB (Homo sapiens, UniProt Q01892 1-262); settings: protein: recombinant; tags: N-terminal GST; dsDNA, one strand shown
# Method in brief: as §1
# ELK3 = target: T6, ELK3 (Homo sapiens, UniProt P41970 1-407); settings: protein: recombinant; tags: N-terminal GST; dsDNA, one strand shown
# T6 sequence: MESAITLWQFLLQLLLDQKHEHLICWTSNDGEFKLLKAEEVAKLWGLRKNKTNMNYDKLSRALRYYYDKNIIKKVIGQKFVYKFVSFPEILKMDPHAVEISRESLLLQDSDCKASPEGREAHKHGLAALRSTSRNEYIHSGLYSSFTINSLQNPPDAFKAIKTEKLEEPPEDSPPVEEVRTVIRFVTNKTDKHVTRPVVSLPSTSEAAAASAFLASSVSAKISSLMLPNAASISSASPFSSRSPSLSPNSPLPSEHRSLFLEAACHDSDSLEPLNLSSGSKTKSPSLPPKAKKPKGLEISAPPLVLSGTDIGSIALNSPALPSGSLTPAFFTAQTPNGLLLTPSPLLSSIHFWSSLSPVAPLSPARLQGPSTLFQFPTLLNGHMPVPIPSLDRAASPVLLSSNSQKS
# Method in brief: as §1
# FEV = target: T7, FEV (Homo sapiens, UniProt Q99581 1-238); settings: protein: recombinant; tags: N-terminal GST; dsDNA, one strand shown
# T7 sequence: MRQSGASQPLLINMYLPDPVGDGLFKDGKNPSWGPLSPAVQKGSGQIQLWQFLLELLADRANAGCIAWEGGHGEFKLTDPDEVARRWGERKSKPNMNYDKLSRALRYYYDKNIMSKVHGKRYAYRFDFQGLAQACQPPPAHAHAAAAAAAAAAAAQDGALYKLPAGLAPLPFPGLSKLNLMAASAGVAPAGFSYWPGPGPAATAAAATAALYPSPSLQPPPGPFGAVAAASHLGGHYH
# Method in brief: as §1
# ETV5 = ETV5 (Homo sapiens, UniProt P41161 1-510); settings: protein: recombinant; tags: N-terminal GST; dsDNA, one strand shown
# Method in brief: as §1
# HSF1 = HSF1 (Homo sapiens, UniProt Q00613 1-529); settings: protein: recombinant; tags: N-terminal GST; chain copies: 3; dsDNA, one strand shown
# Method in brief: as §1
# SPIC = target: T8, SPIC (Homo sapiens, UniProt Q8N5J4 1-248); settings: protein: recombinant; tags: N-terminal GST; dsDNA, one strand shown
# T8 sequence: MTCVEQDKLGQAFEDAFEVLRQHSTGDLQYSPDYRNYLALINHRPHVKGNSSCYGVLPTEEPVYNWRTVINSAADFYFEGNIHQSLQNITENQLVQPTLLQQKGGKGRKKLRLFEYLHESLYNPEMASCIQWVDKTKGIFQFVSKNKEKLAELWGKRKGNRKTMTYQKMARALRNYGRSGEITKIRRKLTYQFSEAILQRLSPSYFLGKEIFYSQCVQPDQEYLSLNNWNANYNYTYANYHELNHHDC
# Method in brief: as §1
# ELF4 = ELF4 (Homo sapiens, UniProt Q99607 1-663); settings: protein: recombinant; tags: N-terminal GST; dsDNA, one strand shown
# Method in brief: as §1
# ELK4 = target: T9, ELK4 (Homo sapiens, UniProt P28324-2 1-405); settings: protein: recombinant; tags: N-terminal GST; dsDNA, one strand shown
# T9 sequence: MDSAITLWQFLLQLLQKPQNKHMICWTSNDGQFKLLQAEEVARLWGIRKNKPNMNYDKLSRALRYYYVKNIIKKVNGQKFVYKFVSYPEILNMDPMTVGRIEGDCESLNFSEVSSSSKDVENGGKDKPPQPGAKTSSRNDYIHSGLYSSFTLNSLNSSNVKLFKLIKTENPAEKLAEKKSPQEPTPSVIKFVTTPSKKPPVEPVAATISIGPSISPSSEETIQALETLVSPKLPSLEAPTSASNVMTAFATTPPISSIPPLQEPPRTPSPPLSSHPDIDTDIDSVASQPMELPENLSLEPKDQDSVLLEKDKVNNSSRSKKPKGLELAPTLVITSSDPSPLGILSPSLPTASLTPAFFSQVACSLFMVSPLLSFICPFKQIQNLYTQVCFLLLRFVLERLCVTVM
# Method in brief: as §1
# ETV2 = target: T10, ETV2 (Homo sapiens, UniProt O00321 1-342); settings: protein: recombinant; tags: N-terminal GST; dsDNA, one strand shown
# T10 sequence: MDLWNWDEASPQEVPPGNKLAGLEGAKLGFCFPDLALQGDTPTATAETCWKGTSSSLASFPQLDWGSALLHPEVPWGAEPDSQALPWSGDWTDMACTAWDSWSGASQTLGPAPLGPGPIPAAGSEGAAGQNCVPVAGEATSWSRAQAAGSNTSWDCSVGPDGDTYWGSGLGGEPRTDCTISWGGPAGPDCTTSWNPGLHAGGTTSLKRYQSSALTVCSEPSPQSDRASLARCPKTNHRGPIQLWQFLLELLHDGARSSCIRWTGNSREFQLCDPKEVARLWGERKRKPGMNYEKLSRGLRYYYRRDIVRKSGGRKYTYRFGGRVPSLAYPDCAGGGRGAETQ
# Method in brief: as §1
# ELF3 = target: T11, ELF3 (Homo sapiens, UniProt P78545 1-371); settings: protein: recombinant; tags: N-terminal GST; dsDNA, one strand shown
# T11 sequence: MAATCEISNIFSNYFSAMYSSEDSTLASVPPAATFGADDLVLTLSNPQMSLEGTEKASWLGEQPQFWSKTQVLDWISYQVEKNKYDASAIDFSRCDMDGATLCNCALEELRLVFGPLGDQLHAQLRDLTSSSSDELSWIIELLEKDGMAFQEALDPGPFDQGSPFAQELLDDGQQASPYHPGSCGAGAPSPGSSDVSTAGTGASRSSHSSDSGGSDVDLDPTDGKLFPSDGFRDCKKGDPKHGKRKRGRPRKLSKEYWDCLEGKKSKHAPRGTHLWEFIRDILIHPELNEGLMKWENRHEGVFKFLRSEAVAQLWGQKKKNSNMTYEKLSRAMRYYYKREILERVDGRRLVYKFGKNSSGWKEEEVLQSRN
# Method in brief: as §1
# CRX = CRX (Homo sapiens, UniProt O43186 1-299); settings: protein: recombinant; tags: N-terminal GST; dsDNA, one strand shown
# Method in brief: as §1
# ETV1 = ETV1 (Homo sapiens, UniProt P50549 1-477); settings: protein: recombinant; tags: N-terminal GST; dsDNA, one strand shown
# Method in brief: as §1
# HSF1, sequence (Q00613 whole entry): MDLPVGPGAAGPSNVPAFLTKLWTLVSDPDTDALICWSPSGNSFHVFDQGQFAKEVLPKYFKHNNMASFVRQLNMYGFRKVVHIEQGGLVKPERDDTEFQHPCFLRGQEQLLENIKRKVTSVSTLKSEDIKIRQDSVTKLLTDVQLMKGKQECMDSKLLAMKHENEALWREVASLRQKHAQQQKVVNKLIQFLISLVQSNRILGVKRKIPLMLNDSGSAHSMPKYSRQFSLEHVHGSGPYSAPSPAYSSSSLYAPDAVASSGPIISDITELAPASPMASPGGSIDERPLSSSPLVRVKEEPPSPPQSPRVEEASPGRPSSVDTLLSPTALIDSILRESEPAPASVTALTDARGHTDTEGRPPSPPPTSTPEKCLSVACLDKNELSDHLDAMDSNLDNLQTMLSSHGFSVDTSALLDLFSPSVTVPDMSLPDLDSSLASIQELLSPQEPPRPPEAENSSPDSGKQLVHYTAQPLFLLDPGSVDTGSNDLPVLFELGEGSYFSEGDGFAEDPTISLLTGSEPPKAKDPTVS
# ETV1, sequence (P50549 whole entry): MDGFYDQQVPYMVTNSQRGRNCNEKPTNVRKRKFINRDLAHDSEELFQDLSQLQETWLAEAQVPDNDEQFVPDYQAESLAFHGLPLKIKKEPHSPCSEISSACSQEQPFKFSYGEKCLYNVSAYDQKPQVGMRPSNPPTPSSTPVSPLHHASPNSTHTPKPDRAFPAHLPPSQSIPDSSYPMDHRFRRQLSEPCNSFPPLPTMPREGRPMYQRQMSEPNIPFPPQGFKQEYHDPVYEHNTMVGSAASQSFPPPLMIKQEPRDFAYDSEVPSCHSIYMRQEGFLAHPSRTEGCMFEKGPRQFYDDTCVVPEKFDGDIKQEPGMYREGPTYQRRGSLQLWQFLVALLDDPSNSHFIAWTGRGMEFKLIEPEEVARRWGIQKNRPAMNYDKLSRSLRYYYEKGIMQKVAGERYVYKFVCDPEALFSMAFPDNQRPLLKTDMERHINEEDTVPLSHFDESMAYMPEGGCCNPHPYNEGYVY
# CRX, sequence (O43186 whole entry): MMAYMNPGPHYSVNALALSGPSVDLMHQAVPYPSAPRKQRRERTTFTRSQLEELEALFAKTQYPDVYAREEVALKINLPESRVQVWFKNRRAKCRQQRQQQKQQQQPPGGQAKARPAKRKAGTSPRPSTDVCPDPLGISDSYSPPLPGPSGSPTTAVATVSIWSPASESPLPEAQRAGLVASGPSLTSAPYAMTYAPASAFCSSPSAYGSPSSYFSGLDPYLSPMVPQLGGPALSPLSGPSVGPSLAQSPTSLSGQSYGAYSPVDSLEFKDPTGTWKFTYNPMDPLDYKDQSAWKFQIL
# SPIB, sequence (Q01892 whole entry): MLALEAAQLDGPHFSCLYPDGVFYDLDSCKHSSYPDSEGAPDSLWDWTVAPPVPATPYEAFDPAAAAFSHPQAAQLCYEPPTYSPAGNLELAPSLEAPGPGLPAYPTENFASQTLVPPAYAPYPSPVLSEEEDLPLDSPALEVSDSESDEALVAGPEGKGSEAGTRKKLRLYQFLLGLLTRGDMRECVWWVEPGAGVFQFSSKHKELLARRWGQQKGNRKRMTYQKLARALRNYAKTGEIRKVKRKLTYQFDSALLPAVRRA
# ELF4, sequence (Q99607 whole entry): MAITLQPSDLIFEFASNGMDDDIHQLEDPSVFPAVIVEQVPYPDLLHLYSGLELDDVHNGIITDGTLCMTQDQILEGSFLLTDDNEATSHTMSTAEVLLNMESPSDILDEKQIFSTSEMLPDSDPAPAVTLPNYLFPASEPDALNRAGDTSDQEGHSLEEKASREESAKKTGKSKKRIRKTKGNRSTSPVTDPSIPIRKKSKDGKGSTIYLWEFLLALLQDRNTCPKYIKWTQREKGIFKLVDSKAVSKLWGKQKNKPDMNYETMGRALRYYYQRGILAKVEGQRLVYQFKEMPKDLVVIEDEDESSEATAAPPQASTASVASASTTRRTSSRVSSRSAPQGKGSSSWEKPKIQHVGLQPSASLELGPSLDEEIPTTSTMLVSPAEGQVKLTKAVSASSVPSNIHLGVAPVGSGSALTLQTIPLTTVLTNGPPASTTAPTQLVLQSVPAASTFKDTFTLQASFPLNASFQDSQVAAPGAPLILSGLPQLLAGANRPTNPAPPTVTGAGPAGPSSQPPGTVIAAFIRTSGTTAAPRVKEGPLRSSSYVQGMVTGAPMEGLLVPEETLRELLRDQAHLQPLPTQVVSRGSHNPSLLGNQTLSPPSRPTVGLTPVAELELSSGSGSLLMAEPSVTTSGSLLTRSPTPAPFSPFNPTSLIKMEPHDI
# ETV5, sequence (P41161 whole entry): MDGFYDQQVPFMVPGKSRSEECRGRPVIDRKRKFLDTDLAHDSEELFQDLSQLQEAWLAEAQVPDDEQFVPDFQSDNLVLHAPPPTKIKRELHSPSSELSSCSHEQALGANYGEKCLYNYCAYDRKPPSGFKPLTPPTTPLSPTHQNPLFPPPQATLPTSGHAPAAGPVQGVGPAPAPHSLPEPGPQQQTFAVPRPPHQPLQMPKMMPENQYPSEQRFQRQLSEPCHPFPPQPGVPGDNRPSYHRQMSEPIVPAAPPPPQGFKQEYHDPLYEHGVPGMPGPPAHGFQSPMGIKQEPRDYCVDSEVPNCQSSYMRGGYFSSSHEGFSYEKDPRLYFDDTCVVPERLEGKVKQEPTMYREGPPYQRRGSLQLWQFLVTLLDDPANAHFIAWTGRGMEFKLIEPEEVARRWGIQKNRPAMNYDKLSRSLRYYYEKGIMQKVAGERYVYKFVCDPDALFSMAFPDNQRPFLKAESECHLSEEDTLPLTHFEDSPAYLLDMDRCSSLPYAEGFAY
# ELF1, sequence (P32519 whole entry): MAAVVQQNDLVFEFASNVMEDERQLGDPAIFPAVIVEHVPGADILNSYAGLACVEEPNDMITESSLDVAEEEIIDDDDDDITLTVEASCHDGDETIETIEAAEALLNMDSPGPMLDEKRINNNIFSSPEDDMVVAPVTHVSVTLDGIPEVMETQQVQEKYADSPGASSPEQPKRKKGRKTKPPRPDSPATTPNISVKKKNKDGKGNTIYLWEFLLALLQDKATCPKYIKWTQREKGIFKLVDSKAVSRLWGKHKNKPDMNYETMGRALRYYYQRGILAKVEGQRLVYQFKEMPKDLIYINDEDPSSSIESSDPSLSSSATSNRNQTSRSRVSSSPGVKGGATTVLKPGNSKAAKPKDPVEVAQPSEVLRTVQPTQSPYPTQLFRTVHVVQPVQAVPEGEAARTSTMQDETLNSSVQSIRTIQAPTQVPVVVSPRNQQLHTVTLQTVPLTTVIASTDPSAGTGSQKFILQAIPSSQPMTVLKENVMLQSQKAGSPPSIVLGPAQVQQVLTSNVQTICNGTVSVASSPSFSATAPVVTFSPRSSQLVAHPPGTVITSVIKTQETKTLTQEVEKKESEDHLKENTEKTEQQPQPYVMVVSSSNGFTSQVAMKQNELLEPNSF
sequence,measurement,setting,value
AGCTAC,binding signal,FLI1,"1.13 fold enrichment (6-mer frequency, TF over GST control)"
same,binding signal,ELK1,"1.11 fold enrichment (6-mer frequency, TF over GST control)"
same,binding signal,GABPA,"1.16 fold enrichment (6-mer frequency, TF over GST control)"
same,binding signal,ERG,"1.13 fold enrichment (6-mer frequency, TF over GST control)"
same,binding signal,ELF1,"1.15 fold enrichment (6-mer frequency, TF over GST control)"
same,binding signal,EHF,"1.22 fold enrichment (6-mer frequency, TF over GST control)"
same,binding signal,SPI1,"1.17 fold enrichment (6-mer frequency, TF over GST control)"
same,binding signal,SPIB,"1.19 fold enrichment (6-mer frequency, TF over GST control)"
same,binding signal,ELK3,"1.18 fold enrichment (6-mer frequency, TF over GST control)"
same,binding signal,FEV,"1.23 fold enrichment (6-mer frequency, TF over GST control)"
same,binding signal,ETV5,"1.21 fold enrichment (6-mer frequency, TF over GST control)"
same,binding signal,HSF1,"1.04 fold enrichment (6-mer frequency, TF over GST control)"
same,binding signal,SPIC,"1.21 fold enrichment (6-mer frequency, TF over GST control)"
same,binding signal,ELF4,"1.12 fold enrichment (6-mer frequency, TF over GST control)"
same,binding signal,ELK4,"1.25 fold enrichment (6-mer frequency, TF over GST control)"
same,binding signal,ETV2,"1.03 fold enrichment (6-mer frequency, TF over GST control)"
same,binding signal,ELF3,"1.34 fold enrichment (6-mer frequency, TF over GST control)"
same,binding signal,CRX,"1.04 fold enrichment (6-mer frequency, TF over GST control)"
same,binding signal,ETV1,"1.21 fold enrichment (6-mer frequency, TF over GST control)"
